Assay [1] in a line: qHTS assay to identify small molecule agonists of the peroxisome proliferator-activated receptor delta (PPARd) signaling pathway - cell viability counter screen (AID 743211; active = well fitted curve in the direction sought with a large enough effect in the repeat runs; an effect the other way counts as inactive or inconclusive; note: nearly all actives have a fitted effect of over 55% in size; note: potency is the fitted concentration of half-maximal effect). In a few lines:
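In the same wells used for beta-lactamase reporter measurement, cytotoxicity is scored by CellTiter-Glo. HEK293H PPARd-bla cells receive compound for 17 h at 37C following a 5 h settling period.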

Assay [2] addresses Bile acid receptor (Homo sapiens) (UniProt Q96RI1). Nature of the assay: qHTS assay to identify small molecule antagonists of the farnesoid-X-receptor (FXR) signaling pathway (AID 743217; active = well fitted inhibition curve with a large enough effect in the signal ratio in the repeat runs, not every such curve was filed as active; the % refers to the signal ratio). In outline:
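FRET fluorescence after 2 h room-temperature LiveBLAzer loading gives the readout. Prior step: FXR-bla HEK 293T cells, seeded and incubated 5 h, received test compounds plus 50 uM final CDCA for 16 h at 37 °C.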

The nature of assay [3]: qHTS assay to identify small molecule agonists of the farnesoid-X-receptor (FXR) signaling pathway - cell viability counter screen (AID 743218; active = well fitted curve in the direction sought with a large enough effect in the repeat runs; an effect the other way counts as inactive or inconclusive; note: nearly all actives have a fitted effect of over 45% in size). In a few lines:
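Readout: CellTiter-Glo luminescence, 30 min RT, multiplexed after the FXR-bla FRET reading. HEK 293T FXR-UAS-bla cells received compound 5 h post-plating and were incubated 16 h at 37 C.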

In assay [4] the target is Bile acid receptor (Homo sapiens) (UniProt Q96RI1). Nature of the assay: qHTS assay to identify small molecule agonists of the farnesoid-X-receptor (FXR) signaling pathway (AID 743220; active = well fitted activation curve with a large enough effect in the signal ratio in the repeat runs, not every such curve was filed as active; the % refers to the signal ratio). In a few lines:
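FXR-UAS-bla HEK 293T cells carrying a UAS-driven beta-lactamase reporter were plated for 5 h at 37C/5% CO2, then exposed to DMSO-dissolved Tox21 10K compounds for 16 h at 37C. A LiveBLAzer B/G FRET substrate was loaded for 2 h at room temperature before fluorescence reading.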

Assay [5] can be described thus: qHTS assay to identify small molecule antagonists of the farnesoid-X-receptor (FXR) signaling pathway - cell viability counter screen (AID 743221; active = well fitted cell-killing curve with a large enough effect in the repeat runs, not every such curve was filed as active; note: nearly all actives have a fitted effect of over 50% in size; note: potency is the fitted concentration of half-maximal effect). In outline: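 Here viability was scored by luminescence after CellTiter-Glo addition to wells already read for beta-lactamase. Prior treatment: compound plus CDCA (50 uM final), 16 h, 37 C, HEK 293T FXR-bla cells.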
Assay [6] has as its target Vitamin D3 receptor (Homo sapiens) (UniProt P11473). Nature of the assay: qHTS assay to identify small molecule agonists of the vitamin D receptor (VDR) signaling pathway (AID 743222). In outline: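 Following 4 h attachment at 37C, VDR-bla cells (2,000 per well) received DMSO-dissolved compounds or controls. After 16 h incubation, LiveBLAzer B/G FRET substrate was added and fluorescence read 2 h later at room temperature.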

Assay [7] has the same target. The assay can be described thus: qHTS assay to identify small molecule antagonists of the vitamin D receptor (VDR) signaling pathway (AID 743223; active = well fitted inhibition curve with a large enough effect in the signal ratio in the repeat runs, not every such curve was filed as active; the % refers to the signal ratio). In a few lines: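 Inhibition of agonist-driven VDR signalling is scored in VDR-bla cells: 3 nM final 1alpha,25-dihydroxyvitamin D3 plus compound, 16 h at 37C, then beta-lactamase detection by FRET substrate fluorescence after 2 h.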

Assay [8] is described as follows: qHTS assay to identify small molecule agonists of the vitamin D receptor (VDR) signaling pathway - cell viability counter screen (AID 743224; active = well fitted curve in the direction sought with a large enough effect in the repeat runs; an effect the other way counts as inactive or inconclusive; note: series mostly up to about 63 µM; nearly all actives have a fitted effect of over 50% in size). In a few lines:
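In parallel with the bla FRET readout, cytotoxicity toward VDR-bla cells after 16 h compound exposure was assessed by CellTiter-Glo, with luminescence recorded after a 30 min room-temperature incubation.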

The nature of assay [9]: qHTS assay to identify small molecule antagonists of the vitamin D receptor (VDR) signaling pathway - cell viability counter screen (AID 743225; active = well fitted curve in the direction sought with a large enough effect in the repeat runs; an effect the other way counts as inactive or inconclusive; note: nearly all actives have a fitted effect of over 50% in size; note: potency is the fitted concentration of half-maximal effect). In a few lines:
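Compounds were pinned onto VDR-bla HEK 293T cells together with 1-alpha,25-dihydroxyvitamin D3 at 3 nM final. After 16 h at 37C and 5% CO2 plus the reporter readout, cell viability was measured by CellTiter-Glo luminescence (30 min, room temperature).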

Assay [10] can be described thus: qHTS assay to identify small molecule agonists of the endoplasmic reticulum stress response signaling pathway (AID 1159516; active = well fitted activation curve with a large enough effect in the signal ratio in the repeat runs, not every such curve was filed as active; the % refers to the signal ratio). In outline: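 Beta-lactamase expression from the ER stress response element in HeLa reporter cells is quantified with the LiveBLAzer B/G FRET substrate, read at 405 nm excitation after 2 hr at room temperature, following 5 hr compound treatment at 37 C.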

A short description of assay [11]: qHTS assay to identify small molecule agonists of the endoplasmic reticulum stress response signaling pathway - cell viability counter screen (AID 1159517). Note: nearly all actives have a fitted effect of over 50% in size. Note: potency is the fitted concentration of half-maximal effect. In outline:
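Steps: seed 1,500 ESRE-bla HeLa cells per well; incubate overnight at 37 C, 5% CO2; add compounds in DMSO for 5 hr; run FRET substrate 2 hr RT; add CellTiter-Glo, wait 30 min, read luminescence.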

Assay [12] can be described thus: qHTS assay to identify small molecule antagonists of the retinoid-related orphan receptor gamma (ROR-gamma) signaling pathway - cell viability counter screen (AID 1159520; active = well fitted curve in the direction sought with a large enough effect in the repeat runs; an effect the other way counts as inactive or inconclusive; note: nearly all actives have a fitted effect of over 50% in size; note: potency is the fitted concentration of half-maximal effect). In a few lines: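 Tet-on ROR gamma CHO cells were given compounds for 2 hr, then doxycycline hyclate at 1 uM final, and incubated 16 hr at 37 C. Viability was measured as ATP content by CellTiter-Glo luminescence.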

A short description of assay [13]: qHTS assay to identify small molecule agonists of the AP-1 signaling pathway - cell viability counter screen (AID 1159525). Note: nearly all actives have a fitted effect of over 55% in size. Note: potency is the fitted concentration of half-maximal effect. In outline: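 Same-well cytotoxicity counter screen of the Tox21 10K library in ME-180 cells. The readout is ATP-dependent luminescence after 5 h compound treatment. Data are normalised to DMSO and tetra n-octyl ammonium bromide controls.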

The nature of assay [14]: qHTS assay to identify small molecule agonists of the AP-1 signaling pathway (AID 1159526).
Assay [15] concerns the target Retinoic acid receptor RXR-alpha (Homo sapiens) (UniProt P19793). The assay can be described thus: qHTS assay to identify small molecule agonists of the RXR signaling pathway (AID 1159527). Note: nearly all actives have a fitted effect of over 35% in size. In a few lines: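 Using 9-cis retinoic acid as the reference agonist, chemicals were tested in HEK 293T cells […] for 16 hr; substrate loading lasted 2 hr at room temperature.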

Assay [16] has as its target Peroxisome proliferator-activated receptor delta (Homo sapiens) (UniProt Q03181). The assay can be described thus: qHTS assay to identify small molecule agonists of the peroxisome proliferator-activated receptor delta (PPARd) signaling pathway (AID 743212). In a few lines:
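Read-out: beta-lactamase FRET fluorescence after 2 h room-temperature incubation with LiveBLAzer B/G substrate. Cells were HEK293H carrying a UAS-bla reporter for PPARd, treated at 37 C with DMSO-dissolved compounds.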

Assay [17] concerns the target Nuclear receptor ROR-gamma (Homo sapiens) (UniProt P51449). The assay can be described thus: qHTS assay to identify small molecule antagonists of the retinoid-related orphan receptor gamma (ROR-gamma) signaling pathway (AID 1159521; active = well fitted curve in the direction sought with a large enough effect in the repeat runs; an effect the other way counts as inactive or inconclusive). In outline:
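Test compounds were applied to Tet-on RORγ CHO cells 2 h ahead of doxycycline hyclate (1 uM final). Luciferase reporter activity was quantified by luminescence after 16 h at 37 C and 5% CO2.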

Assay [18] can be described thus: qHTS assay to identify small molecule antagonists of the peroxisome proliferator-activated receptor delta (PPARd) signaling pathway - cell viability counter screen (AID 743213; active = well fitted curve in the direction sought with a large enough effect in the repeat runs; an effect the other way counts as inactive or inconclusive; note: nearly all actives have a fitted effect of over 50% in size; note: potency is the fitted concentration of half-maximal effect). In outline:
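Luminescence from CellTiter-Glo, added after the bla read and incubated 30 min at room temperature, gives viability of HEK293H PPARd-bla cells exposed to compounds for 17 h at 37 C with 300 nM L165041.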

The target of assay [19] is Peroxisome proliferator-activated receptor delta (Homo sapiens) (UniProt Q03181). Nature of the assay: qHTS assay to identify small molecule antagonists of the peroxisome proliferator-activated receptor delta (PPARd) signaling pathway (AID 743215; active = well fitted inhibition curve with a large enough effect in the signal ratio in the repeat runs, not every such curve was filed as active; the % refers to the signal ratio;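 note: cells stimulated with agonist L165041 at 300 nM final during compound exposure; series mostly up to about 62 µM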). In a few lines:
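Fluorescence from cleaved LiveBLAzer B/G FRET substrate (2 h, room temperature) reports PPARd-driven beta-lactamase in HEK293H UAS-bla cells. Cells had been treated 17 h at 37 C with compound plus 300 nM final L165041.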

This is an account of results in PubChem BioAssay (Tox21).

Molecules are shown by their SMILES. Inconclusive results are not listed. Active and inactive are the calls of the source. Unless noted, calls come from the whole dose curve.

Chain of Bile acid receptor (Homo sapiens) (Q96RI1 whole entry, looked up): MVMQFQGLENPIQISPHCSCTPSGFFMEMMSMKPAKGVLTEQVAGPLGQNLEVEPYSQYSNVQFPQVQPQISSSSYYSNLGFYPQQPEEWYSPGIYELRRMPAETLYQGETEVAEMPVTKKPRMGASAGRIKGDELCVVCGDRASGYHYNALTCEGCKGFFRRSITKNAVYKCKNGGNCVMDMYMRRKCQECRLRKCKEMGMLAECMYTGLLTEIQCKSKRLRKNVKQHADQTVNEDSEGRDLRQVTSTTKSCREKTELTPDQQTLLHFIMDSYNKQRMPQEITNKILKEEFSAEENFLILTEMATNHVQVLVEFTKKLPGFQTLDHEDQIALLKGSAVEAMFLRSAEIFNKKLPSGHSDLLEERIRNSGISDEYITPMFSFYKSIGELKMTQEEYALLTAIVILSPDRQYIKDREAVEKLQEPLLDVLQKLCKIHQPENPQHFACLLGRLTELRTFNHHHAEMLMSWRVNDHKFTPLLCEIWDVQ
Chain of Retinoic acid receptor RXR-alpha (Homo sapiens) (P19793 whole entry, looked up): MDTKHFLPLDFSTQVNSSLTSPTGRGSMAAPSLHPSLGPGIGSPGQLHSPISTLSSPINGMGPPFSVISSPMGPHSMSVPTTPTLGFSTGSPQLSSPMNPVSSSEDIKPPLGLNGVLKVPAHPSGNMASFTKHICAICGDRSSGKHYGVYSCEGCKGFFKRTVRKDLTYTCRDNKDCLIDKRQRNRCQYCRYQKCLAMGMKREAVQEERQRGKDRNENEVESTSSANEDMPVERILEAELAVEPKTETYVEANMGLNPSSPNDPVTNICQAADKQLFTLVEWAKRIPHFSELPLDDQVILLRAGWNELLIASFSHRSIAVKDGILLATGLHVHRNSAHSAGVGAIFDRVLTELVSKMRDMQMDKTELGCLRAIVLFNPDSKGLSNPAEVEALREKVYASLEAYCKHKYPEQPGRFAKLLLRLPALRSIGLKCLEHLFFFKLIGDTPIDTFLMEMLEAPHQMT
Chain of Peroxisome proliferator-activated receptor delta (Homo sapiens) (Q03181 whole entry, looked up): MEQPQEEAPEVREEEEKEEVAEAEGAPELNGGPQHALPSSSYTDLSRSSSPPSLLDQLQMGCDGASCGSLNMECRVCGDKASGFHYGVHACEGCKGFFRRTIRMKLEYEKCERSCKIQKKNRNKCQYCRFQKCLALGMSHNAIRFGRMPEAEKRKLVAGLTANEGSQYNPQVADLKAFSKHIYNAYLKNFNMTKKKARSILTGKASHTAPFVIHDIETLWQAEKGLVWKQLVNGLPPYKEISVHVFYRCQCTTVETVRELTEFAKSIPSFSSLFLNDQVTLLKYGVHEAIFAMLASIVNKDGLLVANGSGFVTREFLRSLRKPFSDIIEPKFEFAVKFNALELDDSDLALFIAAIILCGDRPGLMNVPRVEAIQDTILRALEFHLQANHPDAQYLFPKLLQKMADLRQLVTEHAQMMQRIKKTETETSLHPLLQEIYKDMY
Chain of Vitamin D3 receptor (Homo sapiens) (P11473 whole entry, looked up): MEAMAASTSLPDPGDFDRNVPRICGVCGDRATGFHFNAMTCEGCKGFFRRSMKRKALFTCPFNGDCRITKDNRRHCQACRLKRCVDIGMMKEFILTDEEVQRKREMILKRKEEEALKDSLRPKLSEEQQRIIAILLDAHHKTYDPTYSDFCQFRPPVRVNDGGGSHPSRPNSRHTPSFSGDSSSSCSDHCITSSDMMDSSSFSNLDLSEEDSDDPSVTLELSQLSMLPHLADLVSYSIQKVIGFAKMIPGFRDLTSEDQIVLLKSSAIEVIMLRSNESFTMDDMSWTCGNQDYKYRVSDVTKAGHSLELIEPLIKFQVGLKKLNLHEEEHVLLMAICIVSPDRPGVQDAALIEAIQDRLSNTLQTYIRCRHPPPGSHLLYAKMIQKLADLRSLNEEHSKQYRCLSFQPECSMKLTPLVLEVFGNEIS

In the case of `O=NN(CCO)CCO`, the Potency entry in assay [1], in assay [2], in assay [3], in [4], in assay [5] and in assay [6] was “inactive” each time. Besides, the Potency entry in assay [7], in assay [8], in assay [9], in assay [10], in assay [11] and in assay [12] was “inactive” in each case. For the same molecule, the Potency result in assay [13], in assay [14] and in [15] was “inactive” each time.

For `O=C(N[C@H]1N=C(c2ccccc2F)c2cccc3c2N(CC3)C1=O)c1cc2ccccc2[nH]1`, the Potency entry in assay [1], in [16], in assay [3], in [5], in assay [6] and in assay [7] was “inactive” each time. The Potency entry in assay [9], in assay [11], in [12], in assay [17], in assay [13] and in [15] was “inactive” each time.

Turning to `Cc1c([N+](=O)[O-])c(C)c([N+](=O)[O-])c(C(C)(C)C)c1[N+](=O)[O-]`, the Potency entry in [1], in assay [16], in [18], in assay [19], in assay [6] and in assay [7] was “inactive” each time. Also, the Potency result in assay [8], in assay [10], in assay [13] and in [14] was “inactive” each time.

For the molecule `S=C=NCCc1ccccc1`, the Potency result in [16], in [19], in assay [7], in [8], in [10] and in assay [13] was “inactive” each time.

Turning to `Cc1ccc(C)c2ccccc12`, the Potency entry in [1], in [16], in assay [18], in [19], in assay [2] and in assay [3] was “inactive” each time. The Potency entry in assay [4], in assay [5], in [6], in assay [7], in assay [9] and in assay [10] was “inactive” throughout. The Potency result in [11], in [12], in assay [13] and in [14] was “inactive” each time.

For `CCN1CCC2(CC1)COc1cc3c(cc12)N(C(=O)c1ccc(-c2ccc(-c4nnc(C)o4)cc2C)cc1)CC3`, the Potency in assay [1] is 9.01 µM (active); in [18], 6.38 µM (active); in assay [5], 45.2 µM (active); in assay [9], 20.2 µM (active); in [11], 50.7 µM (active); in assay [12], 28.3 µM (active). The Potency in assay [13] was 45.2 µM (active).

As to `CCN(CC)C(=O)N[C@@H]1C=C2c3cccc4[nH]cc(c34)C[C@@H]2N(C)C1`, the Potency result in assay [1], in [5], in [6], in assay [9], in assay [10] and in assay [11] was “inactive” in each case. Besides, the Potency entry in assay [13], in assay [14] and in [15] was “inactive” in each case.

As to `CCCCC(CC)COC(=O)c1ccccc1C(=O)OCC(CC)CCCC` (stereo not drawn), the Potency entry in [19], in assay [8], in assay [10], in [12], in assay [13] and in [14] was “inactive” throughout.

For the molecule `CC(Cc1ccc2c(c1)OCO2)NO` (stereo not drawn), the Potency result in assay [1], in assay [16], in assay [2], in [3], in assay [4] and in [6] was “inactive” each time. Besides, the Potency entry in [7], in assay [8], in assay [9], in assay [10], in [12] and in assay [13] was “inactive” each time. Besides, the Potency entry in [14] is “inactive”.

For the molecule `OCC(Br)CBr` (stereo not drawn), the Potency result in [1], in [16], in assay [18], in [19], in [2] and in assay [3] was “inactive” throughout. The Potency entry in [4], in [5], in [6], in assay [7], in assay [8] and in [9] was “inactive” throughout. In addition, the Potency result in [10], in assay [11], in [13], in assay [14] and in assay [15] was “inactive” in each case.

Take `CC(C)=CC1C(C(=O)OC(C#N)c2cccc(Oc3ccccc3)c2)C1(C)C` (stereo not drawn): the Potency entry in assay [1], in [16], in assay [18], in assay [2], in assay [3] and in assay [4] was “inactive” throughout. Further, the Potency result in [8], in assay [11], in [12], in assay [17], in assay [13] and in [14] was “inactive” in each case.
